Compound activity: PubChem, Broad Institute
Hits are enriched below; roughly 3.1% of the tested compounds scored in any of these assays.
Wnt act = Wnt/beta-catenin pathway activators, primary screen, cell-based, plate reader, single point | Wnt/beta-catenin reporter cell assay, activator | activation, % at 9.35 µM | actives 1.2% (n = 300,000); in the data active means activation above about 30%, passing the limit was not always enough; inconclusive means no clear call, values can overlap the other calls;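 further: 0% = neutral control wells and 100% = positive control wells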
C2C12 statin = suppressors of statin myotoxicity in C2C12 myotubes, primary screen, cell-based, single point, plate reader; C2C12 myotubes + simvastatin, ATP luminescence, 48 h; scaled: DMSO 0, geranylgeraniol control 100; rescue of ATP level, % at 7.49 µM; actives 0.78% (n = 330,000); AID 602340, 2012;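 active means mean ATP rescue above about 67%, or every replicate alone reaching that limit, limit read from the data, passing the limit was not always enough; inconclusive means no clear call, values can overlap the other calls; inactive means mean under the limit and some replicate under it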;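 further: myotubes were challenged with 10 µM simvastatin during compound exposure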
MITF act = activators of MITF-driven TRPM1 promoter reporter, primary screen, cell-based, SK-MEL-5, luciferase, single point. SK-MEL-5 TRPM1-promoter luciferase, 24 h; % of positive control, neutral wells = 0. activation, % at 12.5 µM. actives 0.75% (n = 300,000);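 active means mean activation of at least 80% with every replicate also reaching 80%; inconclusive means mean reaches 80% but some replicate falls short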;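 further: 0% = neutral control wells and 100% = parthenolide positive control wells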
esBAF inh = Bmi1 luciferase reporter increase in mESCs, primary screen, esBAF inhibitor project, mouse ES cells, Bmi1 luciferase knock-in, single point. 24 h; 100% = twice the neutral-well signal. reporter increase, % at 12.5 µM. actives 2% (n = 350,000); in the data active means activation above about 40%; inconclusive means no clear call, values can overlap the other calls;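 further: 0% = median of the plate's neutral control wells and 100% = double that signal; a rise in the Bmi1 reporter signal indicates esBAF inhibition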
Rtt109 Vps75 = inhibitors of C. albicans Rtt109/Vps75 HAT, primary screen, biochemical, ThioGlo CoA-SH fluorescence, plate reader; actives 0.16% (n = 330,000); Histone acetyltransferase RTT109 (Candida albicans (strain SC5314 / ATCC MYA-2876)), …; inhibition, % at 34.9 µM; purified Rtt109/Vps75, 4 h;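 active means inhibition of at least 50% in every replicate; inconclusive means best replicate reaches 50% inhibition but some replicates fall short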
Target sequence (Q5AAJ8 whole entry, looked up): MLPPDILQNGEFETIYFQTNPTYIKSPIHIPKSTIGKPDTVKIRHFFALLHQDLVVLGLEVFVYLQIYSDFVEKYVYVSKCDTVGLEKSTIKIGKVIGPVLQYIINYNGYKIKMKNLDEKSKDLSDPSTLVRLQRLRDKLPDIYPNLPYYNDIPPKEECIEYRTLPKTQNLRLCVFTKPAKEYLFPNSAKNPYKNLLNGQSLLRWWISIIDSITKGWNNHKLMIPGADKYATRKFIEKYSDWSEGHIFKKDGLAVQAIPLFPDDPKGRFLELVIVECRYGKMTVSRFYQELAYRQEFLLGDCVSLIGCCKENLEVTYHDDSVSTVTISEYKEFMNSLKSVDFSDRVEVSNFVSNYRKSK
Active calls of the source: *; ? = inconclusive; . = not tested or not shown.

SMILES	Wnt act	C2C12 statin	MITF act	esBAF inh	Rtt109 Vps75
Cc1ccsc1/C=N/NC(=O)c1c[nH]c2ccccc12	?	6	34	36	6
O=C(CC1NCCNC1=O)OCc1ccccc1 (stereo not given)	0	96*	0	13	-3
CC(C)CC#Cc1ccc2c(c1)O[C@H](CN(C)C(=O)CN(C)C)[C@@H](C)CN([C@@H](C)CO)S2(=O)=O	.	-19	.	-1	.
O=C(/C=C/c1ccco1)NC(=S)Nc1cccc(-c2nc3ccccc3s2)c1	-2	.	-1	-8	0
COc1ccc(N2CCN(c3ncnc4scc(-c5ccc(F)cc5)c34)CC2)cc1	-6	4	2	2	2
COc1ccccc1NC(=O)Nc1ccc2c(c1)C(=O)N(C)C[C@@H](OC)[C@H](C)CN(C)[C@@H](C)CO2	.	-5	.	1	.
COc1cccc2c1C(=O)c1ccc3ccccc3c1C2=O	.	9	41	47*	-5
C[C@@H]1CN([C@H](C)CO)C(=O)c2cc(NC(=O)Cc3ccccc3)ccc2O[C@@H](C)CCCCO[C@@H]1CN(C)Cc1ccc2c(c1)OCO2	.	.	.	0	.
CC(C)(O)C#Cc1ccc(C(=O)NC2CCCCC2)s1	7	.	48	.	13
COc1ccc(-c2cc(=O)c3c(C)cc(O)cc3o2)cc1	67*	.	75	.	2
Cc1ccc2nc(-c3cccc(Br)c3)c(Cc3ccccn3)n2c1	24	1	.	48*	.
COC(=O)c1c(NC(=O)c2ccco2)sc(C(=O)Nc2ccc(F)cc2)c1C	25	.	109*	.	-1
CC(C)C[C@H](N)c1cn([C@@H](Cc2cc3ccccc3[nH]2)C(=O)N2CCNCC2)nn1	1	1	35	7	30
COc1ccc(NC(=O)Nc2ccc3c(c2)C(=O)N([C@H](C)CO)C[C@@H](C)[C@@H](CN(C)CC2CCCCC2)OCCCC[C@@H](C)O3)cc1	.	-351	.	1	.
Cc1cc(NC(=O)c2ccc(-c3ccccc3[N+](=O)[O-])o2)no1	-3	0	.	57*	-2
CC(C)C#Cc1ccc2c(c1)O[C@H](CN(C)C(=O)C1CCC1)[C@@H](C)CN([C@H](C)CO)S2(=O)=O	.	-4	.	.	.
O=C(Nc1cccnc1)c1cc(-c2ccc3c(c2)OCO3)on1	.	-14	22	69*	-5
C[C@@H]1CN([C@@H](C)CO)S(=O)(=O)c2ccc(C#CC3CC3)cc2O[C@H]1CN(C)Cc1cncnc1	.	-61	.	.	.
O=C(N/N=C/C(Cl)=C/c1ccccc1)c1cnccn1	.	6	52	24	1
Nc1c(-c2cccc(Cl)c2)cnc2c(-c3ccccc3)cnn12	45*	-35	58	60*	10
COCc1c(C(=O)Nc2nc(C)cs2)oc2ccccc12	7	.	-11	.	-1
COc1ccc(OC)c(Nc2nc(=O)c3cccnc3s2)c1	.	-4	-3	4	112*
CN(C)CCCNC(=O)C[C@@H]1C=C[C@@H](NS(=O)(=O)c2ccc(F)cc2)[C@H](CO)O1	.	5	.	4	.
COc1ccc(C(=O)N2c3ccc(F)cc3CCC2C)cc1OC (stereo not given)	-5	5	-12	0	0
C/C(=N/NC(=O)c1ccncc1)c1ccc(NC(=O)c2ccccc2)cc1	3	-12	21	10	-5
SMILES	Wnt act	C2C12 statin	MITF act	esBAF inh	Rtt109 Vps75
O=C(Nc1ccccc1)c1ccccc1O	.	-3	.	51*	-9
C[C@H](CO)N1C[C@H](C)[C@H](CN(C)C(=O)c2cnccn2)Oc2ncc(-c3cccc(C#N)c3)cc2C1=O	.	5	.	6	.
COc1ccc(OC)c(C(c2nnnn2Cc2ccccc2)N2CCN(C3CCCCC3)CC2)c1 (stereo not given)	-3	121*	.	-1	-5
COc1ccc(CN(C)C[C@H]2Oc3ccc(NC(=O)Nc4ccc(C(F)(F)F)cc4)cc3CC(=O)N([C@H](C)CO)C[C@H]2C)cc1	.	-29	.	-7	.
Cc1ccc(Nc2ncnc(-n3cccc3)n2)cc1Cl	53*	.	41	.	10
CC(=O)Nc1ccc(-c2csc(N/N=C(/C)c3ccccc3)n2)cc1	1	.	2	.	3
O=C(Nc1nc(-c2ccccc2)ns1)c1cccs1	20	6	43	44*	15
CCOc1ccc(-c2nnc(-c3ccccc3)o2)cc1	.	-5	2	-59	18
C[C@@H]1CN([C@@H](C)CO)C(=O)c2cc(-c3cccnc3)cnc2O[C@@H]1CN(C)C(=O)C1CCOCC1	.	12	.	-2	.
CC1CCN(C(=O)CSCc2ccc(Cl)cc2)CC1	.	5	?	49*	-6
CCOC(=O)c1[nH]c2ccc(OC)cc2c1NC(=O)CCN1CCCC(C)C1 (stereo not given)	.	145*	-9	0	-2
Cc1ccccc1-c1ccc2c(c1)O[C@@H](CN(C)C(=O)Nc1ccc(F)cc1)[C@@H](C)CN([C@@H](C)CO)S2(=O)=O	.	-5	.	5	.
S=C(NCc1ccco1)N1CCN(C(c2ccccc2)c2ccccc2)CC1	.	86*	-1	-6	0
Cc1noc(C)c1NC(=O)N[C@@H]1C=C[C@@H](CC(=O)NCCCN(C)C)O[C@@H]1CO	.	12	.	2	.
COc1cc(/C=N/Nc2ccc(C(F)(F)F)cn2)ccc1O	31*	.	10	.	0
Cc1ccc(S(=O)(=O)Nc2ccc3c(c2)C(=O)N([C@H](C)CO)C[C@H](C)[C@H](CN(C)C(=O)Nc2c(C)noc2C)O3)cc1	.	-16	.	-1	.
Cc1ccc(/C=N/NC(=O)c2c[nH]c3ccccc23)s1	.	-21	69	59*	-3
CC(C)N(Cc1cc2ccccc2[nH]c1=O)C(=O)c1cccnc1	-1	88*	2	1	2
Cc1cccc(/N=C/c2sc3ccccc3c2O)n1	46*	1	27	16	26
COc1cccc(C(=O)NCc2nnc(SCC(=O)Nc3nccs3)n2-c2cccc(C)c2)c1	-3	8	-8	3	61*
COc1ccc(NC(=S)Nc2ccc(N)c([N+](=O)[O-])c2)cc1	45*	-17	19	47*	12
O=C(Nc1ccccc1Br)c1cc(=O)c2ccccc2o1	0	10	152*	49*	2
O=C(N/N=C/C(Cl)=C\c1ccccc1)c1ccco1	57*	.	.	.	7
Cc1ccc(SC2=C(Sc3ccc(C)cc3)C(=O)c3ccccc3C2=O)cc1	14	5	-19	42*	-4
O=C(O)/C=C\C(=O)Nc1ccccc1C#Cc1ccc(Br)cc1	.	-3	25	11	6
CCOC(=O)c1ccc(NC(=O)c2cc(F)c(F)cc2Cl)cc1	4	2	12	23	10
COC(=O)c1c(NC(=O)c2ccco2)sc(C)c1C	7	13	1	5	.
O=C(O)c1ccc2oc(SCC(=O)N3CCCCC3)nc2c1	.	.	.	59*	0
